Data on 97 molecules can be found in PubChem BioAssay AID504332 (National Center for Advancing Translational Sciences (NCATS), 2011).

The whole screen tested about 350,000 compounds, of which about 31,000 (8.9%) were called active. Entries that show only a call come without a potency. Not shown: some 15% with an inconclusive outcome. The sample holds actives, similar compounds and a random draw of the others, so the mix is not that of the screen. The call rests on the fitted dose curve; in most records, active means well fitted inhibition curve with a large enough effect; inconclusive means small, poorly fitted or top-dose-only effect; inactive means no such curve, though single readings can be large or run the other way.
Potency means the concentration at half of the fitted maximal effect.

Chain of Histone-lysine N-methyltransferase EHMT2 (Homo sapiens) (Q96KQ7 913-1193 limits assumed): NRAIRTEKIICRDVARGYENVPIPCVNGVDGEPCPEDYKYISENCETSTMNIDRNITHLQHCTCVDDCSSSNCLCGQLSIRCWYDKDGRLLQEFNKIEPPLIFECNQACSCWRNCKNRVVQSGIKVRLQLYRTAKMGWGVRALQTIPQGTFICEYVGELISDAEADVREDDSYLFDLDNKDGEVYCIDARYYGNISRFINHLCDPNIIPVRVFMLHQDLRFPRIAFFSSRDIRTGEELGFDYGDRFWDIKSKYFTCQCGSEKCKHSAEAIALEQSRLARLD

This experiment has as its target Histone-lysine N-methyltransferase EHMT2 (Homo sapiens) (UniProt Q96KQ7). The experiment is described as follows: qHTS Assay for Inhibitors of Histone Lysine Methyltransferase G9a. Further: nearly all actives have a fitted effect of over 75% in size. The following applies: G9a H3K9 monomethylation, AlphaScreen, 2 h; series mostly up to 59 µM. The method, boiled down:
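Quantitative HTS format: methyltransferase activity on a biotin-tagged H3K9 peptide is measured by AlphaScreen, using a rabbit anti-monomethyl-H3K9 antibody with streptavidin donor and anti-IgG acceptor beads. Final levels are 20 nM enzyme, 500 nM peptide, 20 uM SAM; 2 h RT.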
As for `COC(=O)c1ccccc1NC(=O)c1cc(-c2ccccc2O)no1`, the Potency result was “inactive”.

Turning to `Cc1c(NC(=S)NCc2ccc(F)cc2)cccc1[N+](=O)[O-]`, the Potency was 39.8 µM (active).

In the case of `COC(=O)c1[nH]c2ccccc2c1NC(=O)CN1CCCc2ccccc21`, the Potency was 44.7 µM (active).

For the molecule `O=C(Nc1ccccc1)N1CCN(C(=O)Nc2ccccc2)CC1`, the Potency result is “inactive”.

Regarding `Cc1cc(C)c2c3c(sc2n1)C(c1ccccc1)C(C#N)=C(N)O3` (configuration not stated), the Potency is 14.1 µM (active).

Consider `Cc1ccc(-c2csc(NC(=O)C3=COCCO3)n2)cc1C`, for which the Potency was 56.2 µM (active).

For the molecule `CC(C)Sc1nnc([C@H](Cc2ccccc2)NC(=O)OC(C)(C)C)o1`, the Potency is 35.5 µM (active).

With `Cc1cccc(N2CCN(C(C)C(=O)N3CCc4ccccc43)CC2)c1C` (configuration not stated), the Potency entry is “inactive”.

For `CCOC(=O)c1ccccc1NC(=O)CC1Nc2ccccc2NC1=O` (configuration not stated), the Potency entry is “inactive”.

As to `CN(C)c1ccc(/C=C/C(=O)c2ccc(C(C)(C)C)cc2)cc1[N+](=O)[O-]`, the Potency is 12.6 µM (active).

Take `Cc1ccc(C)c(N2CCN(C(=O)Cn3ncn4cccc4c3=O)CC2)c1`: the Potency result is “inactive”.

In the case of `Cc1nc2ccccc2c(=O)n1-c1ccc(NS(=O)(=O)c2ccc(F)cc2F)cc1`, the Potency result was “inactive”.

As to `CC1CC(C)CN(CCOc2cccc3ccccc23)C1` (configuration not stated), the activity, negative = inhibition is 17.4% [at 2.33 µM] (inactive).

With `CCOc1ccc(Cn2c(SCCCCC#N)nc3c2c(=O)n(C)c(=O)n3C)cc1OCC`, the Potency was 35.5 µM (active).

For `Fc1ccccc1Oc1ncnc2c1oc1ccccc12`, the Potency result is “inactive”.

On to `COc1cccc(CNC(=O)C(NS(=O)(=O)c2ccc3nc(C)sc3c2)C(C)C)c1` (configuration not stated), for which the Potency entry is “inactive”.

In the case of `CCc1sc(C(=O)N2CCN(CC(=O)Nc3cccc(F)c3)CC2)cc1C`, the Potency entry is “inactive”.

In the case of `O=C(NCCc1cccc(F)c1)C1CCCN(c2nc3ccccc3s2)C1` (configuration not stated), the Potency entry was “inactive”.

As for `CCCCNC(=O)CCNC(=O)c1ccc(C(C)(C)C)cc1`, the Potency result was “inactive”.

Regarding `CC(OC(=O)c1ccc(S(=O)(=O)N2CCOCC2)cc1)c1ccccc1` (configuration not stated), the activity, negative = inhibition was 30.1% [at 102 µM] (inactive).

With `CC(C)C(=O)NCC(c1cccs1)S(=O)(=O)c1ccc(F)cc1` (configuration not stated), the activity, negative = inhibition is -1.3% [at 102 µM] (inactive).

In the case of `CCCOc1ccc(/C(O)=C2/C(=O)C(=O)N(CCN(C)C)C2c2ccc(OC)c(OC)c2)cc1` (configuration not stated), the Potency is 10 µM (active).

With `COc1ccc(Cl)cc1C(=O)OCC(=O)NCc1cccs1`, the Potency result was “inactive”.

As for `O=C(COC(=O)c1ccccc1C(=O)N1CCN(c2ccccc2)CC1)NCc1ccccc1`, the Potency result is “inactive”.

For `Cc1ccccc1CN1C[C@@H]2C[C@@H](c3cn(C)nc3-c3ccccc3)N3CCC[C@@]23C1=O`, the Potency was 10 µM (active).

For `Cc1nn(C(C)C(=O)Nc2ccc(C(C)C)cc2)c(=O)c2c1sc1ccccc12` (configuration not stated), the Potency result was “inactive”.

For `COc1ccccc1-c1cc(C(F)(F)F)nc(S(=O)(=O)CCCC(=O)Nc2ccc(F)cc2F)n1`, the Potency result is “inactive”.

On to `CCCc1nn2c(=O)cc(COC(=O)c3ccc(NC(=O)COc4ccc(F)cc4)cc3)nc2s1`, for which the Potency entry was “inactive”.

With `COc1cc(C(=O)Nc2oc(-c3ccccc3)c(-c3ccccc3)c2C#N)cc(OC)c1OC`, the Potency result is “inactive”.

On to `Cc1cccc(Oc2c([N+](=O)[O-])c(=O)n(C)c3ccccc23)c1`, for which the Potency was 44.7 µM (active).

Regarding `O=C(NCCC1=CCCCC1)c1ccc2c(c1)N(Cc1ccccc1F)C(=O)c1ccccc1S2(=O)=O`, the Potency result is “inactive”.

For `CN(CC(=O)Nc1ccc(Cl)cc1)CC(=O)Nc1cccc2ccccc12`, the activity, negative = inhibition is -44.6% [at 12.7 µM] (inactive).

Turning to `CCCc1cc(=O)[nH]c(SCC(=O)c2c(N)n(CC(C)C)c(=O)n(C)c2=O)n1`, the Potency entry is “inactive”.

Take `CS(=O)(=O)N1CCc2cc(C(=O)Nc3ccccc3Br)ccc21`: the Potency result was “inactive”.

Take `CCN(CC(=O)Nc1cc(Cl)ccc1C)C(=O)CSCc1ccccc1`: the Potency result is “inactive”.

As for `COc1ccccc1CCNC(=O)C(=O)NCCC1CCCCN1S(=O)(=O)c1cccs1` (configuration not stated), the Potency result is “inactive”.

For `COc1cccc(CNC(=O)c2ccc3c(c2)sc2nc(-c4cccc(OC)c4)cn23)c1`, the Potency result is “inactive”.

For the molecule `COc1ccc(C(=O)Nc2c(Cl)cc(Cl)cc2C(=O)N2CCC(C)CC2)cc1`, the Potency result is “inactive”.

Turning to `O=C(c1ccccn1)c1ncc(C(F)(F)F)cc1Cl`, the Potency result is “inactive”.

As for `COc1cc(NS(=O)(=O)c2ccc(NC(=O)c3ccc([N+](=O)[O-])cc3)cc2)ncn1`, the Potency result is “inactive”.

Consider `COc1ccc(/C=C2/C(=O)N(c3ccccc3)N=C2C)c(OC)c1`, for which the Potency was 20 µM (active).

In the case of `Cc1c(NS(=O)(=O)c2cc(C(=O)NCCc3ccc(F)cc3)cc(Cl)c2Cl)c(=O)n(-c2ccccc2)n1C`, the Potency entry was “inactive”.

Regarding `CC(C)C(=O)Nc1ccc2oc(=O)ccc2c1`, the Potency entry was “inactive”.

`COc1ccc(Cc2nnc(SCC(=O)Nc3ccc(C)c(C)c3)o2)cc1OC`: the Potency result is “inactive”.

Take `CC1(C)NC(=O)N(CCOc2cccc(Oc3ccccc3)c2)C1=O`: the Potency result was “inactive”.

`O=S(=O)(Nc1ccc2nc(-c3cccc(Cl)c3)oc2c1)c1ccccc1`: the Potency entry is “inactive”.

In the case of `CC1CCC(NC(=O)c2ccc(N3CCCC3=O)cc2)CC1` (configuration not stated), the Potency entry was “inactive”.

Take `COC(=O)c1c(NC(=O)C(C)Oc2ccc(Cl)c(C)c2)sc(C)c1C` (configuration not stated): the Potency entry was “inactive”.

Regarding `CCCNC(=O)CCn1cc(-c2ccc(OC)cc2)nc1CCN`, the activity, negative = inhibition is -5.65% [at 2.33 µM] (inactive).

On to `CC(C)(C)c1cc(=O)n2c(nc3ccccc32)[nH]1`, for which the Potency result was “inactive”.

On to `CC(C)(C)NC(=O)CSc1nnc(NC(=O)CCc2ccccc2)s1`, for which the Potency result was “inactive”.

`COc1ccc(C(=O)NCC(c2ccc(N(C)C)cc2)N2CCc3ccccc32)c(OC)c1` (configuration not stated): the Potency entry was “inactive”.

Regarding `COc1ccc2nc(N3CCN(C(=O)c4ccc([N+](=O)[O-])o4)CC3)sc2c1`, the activity, negative = inhibition was -38.5% [at 102 µM] (inactive).

`COC(=O)c1sc2ncccc2c1OCc1ccc(Cl)cc1Cl`: the Potency entry was “inactive”.

Take `Cc1nn(C)c(C)c1NS(=O)(=O)c1ccc(OC(F)(F)F)cc1`: the Potency result is “inactive”.

For `CCOc1ccccc1NC(=O)c1ccc2c(c1)CCN2S(=O)(=O)c1ccc(C)cc1`, the Potency result is “inactive”.

Consider `CCOc1ccccc1CNS(=O)(=O)c1cc(-c2cc(C)no2)ccc1C`, for which the Potency result was “inactive”.

For the molecule `CCOc1ccc(CNC(=O)c2cccc(Nc3nc4ccccc4n4nnnc34)c2)cc1OC`, the Potency entry was “inactive”.

Regarding `COc1cccc(-n2cc3c(c2-c2ccccc2)c(=O)n(C)c(=O)n3C)c1`, the Potency is 25.1 µM (active).

Consider `CCOc1ccc(NC(=O)NNC(=O)c2ccc(Cl)cc2Cl)cc1`, for which the Potency result is “inactive”.

For the molecule `Cc1cc(NC(=O)CSc2nc(C(C)C)nc3sc4c(c23)CCC(C)C4)no1` (configuration not stated), the Potency was 1 µM (active).

In the case of `NC(=O)c1sc(-c2ccsc2)cc1N`, the Potency was 14.1 µM (active).

On to `S=C(NCCc1ccccc1)N1CCCCC1`, for which the Potency result was “inactive”.

Take `Cc1ccc(S(=O)(=O)NCCC(=O)NNC(=O)C2COc3ccccc3O2)cc1` (configuration not stated): the Potency result is “inactive”.

Take `CCN(C(=O)COC(=O)CCOc1cccc(C)c1)c1c(N)n(Cc2ccccc2)c(=O)[nH]c1=O`: the Potency result is “inactive”.

Take `Cc1ccccc1-c1nc(CS(=O)(=O)CC(=O)Nc2cc(Cl)cc(Cl)c2)c(C)o1`: the Potency result was “inactive”.

Turning to `S=C(NCc1ccc(Cl)cc1)NC1CCCCC1`, the Potency result was “inactive”.

Consider `O=C(Cn1c(=O)n(Cc2cccs2)c(=O)c2cccnc21)Nc1ccc(F)cc1`, for which the Potency result is “inactive”.

Take `CN(Cc1ccccc1F)C(=O)C(Cc1ccccc1)NC(=O)c1ccccc1` (configuration not stated): the activity, negative = inhibition was 8.33% [at 102 µM] (inactive).

As for `CCOCCCNCc1cc(Br)ccc1OCC`, the activity, negative = inhibition was 1.6% [at 12.7 µM] (inactive).

As for `COc1ccc(C(=O)NC(=S)NNC(=O)c2c(-c3ccccc3)noc2C)cc1`, the Potency is 5.62 µM (active).

As to `Cc1cc(NC(=O)CSc2ncc(C(=O)Nc3ccc(Cl)cc3)c(=O)n2C)no1`, the Potency result is “inactive”.

Consider `CCOC(=O)c1ccccc1CN1C(=O)c2ccccc2S1(=O)=O`, for which the Potency entry was “inactive”.

Take `CCc1ccccc1N1C(=O)CN(S(=O)(=O)CC)CC1(C)C(=O)NC1CCCCC1` (configuration not stated): the Potency entry is “inactive”.

In the case of `CC(C)c1nc(SCC(=O)Nc2cccc(C(=O)O)c2)c2c3c(sc2n1)CCCC3`, the activity, negative = inhibition was -2.84% [at 102 µM] (inactive).

On to `O=C(NCc1ccco1)C1(c2ccc(Cl)cc2)CCCC1`, for which the Potency result is “inactive”.

With `Cc1ccc(-n2c(-c3ccc(Cl)cc3)n[nH]c2=S)cc1`, the Potency is 1.41 µM (active).

Turning to `Cc1ccc(-c2nc(CS(=O)(=O)CC(=O)NCc3ccc4c(c3)OCO4)c(C)o2)cc1`, the activity, negative = inhibition is 1.88% [at 102 µM] (inactive).

On to `CCc1ccc(S(=O)(=O)Nc2cc3c(C(=O)OCc4ccccc4)c(C)oc3c3ccccc23)cc1`, for which the Potency result is “inactive”.

As for `COc1ccccc1CNC(=O)COC(=O)c1sc(C)nc1C`, the activity, negative = inhibition is 11.2% [at 2.33 µM] (inactive).

For `O=C(O)CCC(=O)Nc1ccc(N2CCOCC2)cc1`, the Potency entry is “inactive”.

For the molecule `O=C(/C=C/c1ccc(Cl)cc1)Nc1ccc(S(=O)(=O)Nc2ncccn2)cc1`, the Potency result was “inactive”.

For the molecule `O=C(NCC(c1ccc2c(c1)OCO2)N1CCN(c2ccccc2)CC1)C(=O)Nc1ccccc1F` (configuration not stated), the Potency result is “inactive”.

Take `CCC(=O)N1CCc2cc(S(=O)(=O)NC(C(=O)Nc3ccc(C(C)=O)cc3)C(C)C)ccc21` (configuration not stated): the Potency result is “inactive”.

With `Cc1ccc(S(=O)(=O)CC(=O)Nc2nnc(C)s2)cc1`, the Potency entry was “inactive”.

In the case of `COc1cc(C2c3c(oc4ccccc4c3=O)C(=O)N2c2nc(C)c(C)s2)ccc1O` (configuration not stated), the Potency result is “inactive”.

For `Cc1ccc(OCCNC(=O)CCNS(=O)(=O)c2ccc(Br)cc2)cc1`, the Potency entry was “inactive”.

Consider `COc1ccc(Cl)cc1CSc1ncn[nH]1`, for which the Potency result is “inactive”.

As for `O=C(COc1ccc(Cl)cc1)Nc1ccc2oc(=O)ccc2c1`, the Potency entry is “inactive”.

With `CCCn1c2ccccc2c2cnn(CC(=O)N3CCCC(C(=O)OCC)C3)c(=O)c21` (configuration not stated), the Potency result was “inactive”.

Regarding `COc1ccc(OC)c(NC(=O)C2CCCN(S(=O)(=O)c3ccc4c(c3)CCCC(=O)N4)C2)c1` (configuration not stated), the Potency entry is “inactive”.

Consider `O=C1CCN(C(=S)NCCc2ccccc2)CC1`, for which the Potency result was “inactive”.

`C[C@H](C(=O)CC(=O)OC(C)(C)C)[C@H](O)c1ccc(C(F)(F)F)cc1`: the Potency is 79.4 µM (active).

Consider `CCCOC(=O)C1=C(C)NC2=C(C(=O)C(C(=O)OC)C(C)C2)C1c1ccc(N(C)C)cc1` (configuration not stated), for which the Potency was 44.7 µM (active).

Consider `CCc1ccc(OC(C)C(=O)Nc2ccc(S(=O)(=O)Nc3cc(C)on3)cc2)cc1` (configuration not stated), for which the Potency entry is “inactive”.

With `COc1ccc(CNC(=O)CNC(=O)c2sc3ccccc3c2Cl)cc1OC`, the Potency entry was “inactive”.

Turning to `Cc1c(Cl)cccc1NC(=O)c1noc2c1CCCC2`, the Potency entry was “inactive”.
